This is part of a sample that, as a whole, favours compounds with a hit. Of some 79,000 tested, about 15% had one in any assay. Activity calls are given as the source filed them. Cut-off read from the data, not from the text of the source: active = growth inhibition above about 70%; inactive = the rest.
How the values were obtained:
[1] = NCI Yeast Anticancer Drug Screen. Data for the wt2 strain (AID 169);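 note: 0% = growth of vehicle-treated yeast cultures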; settings: S. cerevisiae wt2 strain growth inhibition, active compounds read high
Outline: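 Yeast cells were exposed to test compounds, and growth inhibition was measured relative to vehicle-treated controls.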

[2] = NCI Yeast Anticancer Drug Screen. Data for the mlh1 strain (AID 171);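 note: 0% = growth of vehicle-treated control cultures of the same strain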; settings: S. cerevisiae mlh1 strain growth inhibition, active compounds read high
Outline: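 Yeast carrying a defined genetic alteration in DNA damage repair or cell cycle control were exposed to test compounds. Growth inhibition was measured relative to vehicle-treated controls.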

[3] = NCI Yeast Anticancer Drug Screen. Data for the sgs1 strain (AID 173);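 note: 0% = growth of vehicle-only control cultures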; settings: S. cerevisiae sgs1 mutant, active compounds read high
Outline: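 Yeast mutant strains carrying defined defects in DNA damage repair or cell cycle control were exposed to test compounds. Growth inhibition was scored against vehicle-treated controls.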

[4] = NCI Yeast Anticancer Drug Screen. Data for the mlh1 rad18 strain (AID 175); settings: S. cerevisiae mlh1 rad18 strain growth inhibition, active compounds read high
Outline: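 Growth inhibition of the yeast strain was measured after compound exposure and expressed relative to vehicle-treated controls. The strain carries defined defects in DNA damage repair.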

[5] = NCI Yeast Anticancer Drug Screen. Data for the rad18 strain (AID 177); settings: S. cerevisiae rad18 mutant growth inhibition, active compounds read high
Outline: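 Yeast carrying a defined DNA damage repair alteration were exposed to compounds. Growth inhibition was expressed relative to vehicle-treated controls.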

[6] = NCI Yeast Anticancer Drug Screen. Data for the rad52 strain (AID 147);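 note: 0% = growth of vehicle-treated control cultures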; settings: S. cerevisiae rad52 mutant growth inhibition, active compounds read high
Outline: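 Yeast strain carrying a DNA damage repair alteration was exposed to test compounds. Growth inhibition was measured relative to vehicle-treated controls.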

[7] = NCI Yeast Anticancer Drug Screen. Data for the wt1 strain (AID 149);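 note: 0% = growth of vehicle-treated wt1 cultures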; settings: S. cerevisiae wt1 strain (SPY 50644) growth inhibition, active compounds read high
Outline: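 wt1 yeast, compound-treated; % growth inhibition vs vehicle control.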

[8] = NCI Yeast Anticancer Drug Screen. Data for the rad50EPP+ strain (AID 151);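 note: 0% = growth of vehicle-treated control cultures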; settings: S. cerevisiae rad50 mutant strain, active compounds read high
Outline: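 Yeast strain carrying rad50 alteration (rad50EPP+) exposed to compounds; growth inhibition measured relative to vehicle-treated controls.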

[9] = NCI Yeast Anticancer Drug Screen. Data for the mgt1 strain (AID 153); settings: S. cerevisiae mgt1 mutant growth inhibition, active compounds read high
Outline: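 Yeast mgt1 strain (DNA repair/cell-cycle alteration panel) exposed to compounds; growth inhibition measured relative to vehicle-treated controls.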

[10] = NCI Yeast Anticancer Drug Screen. Data for the rad50 strain (AID 155);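 note: 0% = growth of vehicle-only cultures of the same strain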; settings: S. cerevisiae rad50 strain growth inhibition, active compounds read high
Outline: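 Genetically altered yeast (DNA repair pathway); compound treatment; growth inhibition vs vehicle ctrl.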

[11] = NCI Yeast Anticancer Drug Screen. Data for the mec2-1 strain (AID 157); settings: S. cerevisiae mec2-1 strain, active compounds read high
Outline: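 mec2-1 yeast strain, carrying an alteration in DNA damage repair or cell cycle control, was exposed to compounds; growth inhibition was measured relative to vehicle-treated controls.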

[12] = NCI Yeast Anticancer Drug Screen. Data for the rad14 strain (AID 159);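 note: 0% = growth of vehicle-treated control cultures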; settings: S. cerevisiae rad14 strain growth inhibition, active compounds read high
Outline: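 Test compounds were applied to a repair-deficient yeast strain. Its growth was then compared with that of cultures given vehicle alone, and inhibition was expressed relative to those controls.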

[13] = NCI Yeast Anticancer Drug Screen. Data for the sgs1 mgt1 strain (AID 161);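 note: 0% = growth of cultures given vehicle only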; settings: S. cerevisiae sgs1 mgt1 strain, active compounds read high
Outline: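 Percent growth inhibition was derived by comparing compound-exposed mutant yeast with vehicle-exposed cultures. The strain carries alterations in DNA damage repair.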

[14] = NCI Yeast Anticancer Drug Screen. Data for the CLN2oe strain (AID 163);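 note: 0% = growth of vehicle-only control cultures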; settings: S. cerevisiae CLN2oe strain, active compounds read high
Outline: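 Yeast cells carrying a defined cell-cycle control alteration were exposed to test compounds. Growth inhibition was scored against vehicle-treated control cultures.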

[15] = NCI Yeast Anticancer Drug Screen. Data for the cln2 rad14 strain (AID 165);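 note: 0% = growth equal to vehicle treated cultures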; settings: S. cerevisiae cln2 rad14 strain, active compounds read high
Outline: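 Yeast carrying cln2 and rad14 alterations (cell cycle control and DNA damage repair) were exposed to compounds. Growth inhibition was measured against vehicle-treated controls.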

[16] = NCI Yeast Anticancer Drug Screen. Data for the bub3 strain (AID 167); settings: S. cerevisiae bub3 mutant strain, active compounds read high
Outline: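 Yeast carrying a defined mutation is treated with each compound, and growth is compared with that of vehicle-exposed cells to give inhibition.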

[17] = at 5.0 µM (retest, dose inferred, filed as 0.5)
[18] = at 50.0 µM (retest, dose inferred, filed as 5.0)

Measured: growth inhibition

O=C1C(Nc2ccccc2)=C(Oc2ccccc2)C(=O)c2ccccc21
inactive: [1]; at 1.2 µM -10% | [1]; at 3.7 µM 0% | [1]; at 11.0 µM 11% | [1]; at 33.0 µM 35% | [1]; at 100.0 µM 29% | [2]; at 1.2 µM -5% | [2]; at 3.7 µM 0% | [2]; at 11.0 µM 1% | [2]; at 33.0 µM 0% | [2]; at 100.0 µM 0% | [3]; at 1.2 µM -7% | [3]; at 3.7 µM -2% | [3]; at 11.0 µM 3% | [3]; at 33.0 µM 15% | [3]; at 100.0 µM 16% | [4]; [17] -3% | [4]; [18] 30% | [4]; at 50.0 µM 58.8% | [5]; at 1.2 µM -4% | [5]; at 3.7 µM 4% | [5]; at 11.0 µM 4% | [5]; at 33.0 µM 14% | [5]; at 100.0 µM 1%

O=c1ssc2ncccc12
inactive: [6]; at 1.2 µM 3% | [6]; at 3.7 µM 15% | [7]; at 1.2 µM 2% | [7]; at 3.7 µM -2% | [7]; at 11.0 µM 11% | [7]; at 33.0 µM 47% | [8]; at 1.2 µM -5% | [8]; at 3.7 µM 6% | [8]; at 11.0 µM 45% | [9]; at 1.2 µM -1% | [9]; at 3.7 µM 10% | [9]; at 11.0 µM 41% | [10]; at 1.2 µM 15% | [10]; at 3.7 µM 49% | [10]; [17] 24% | [11]; at 1.2 µM 3% | [11]; at 3.7 µM 6% | [11]; [17] 14% | [11]; at 11.0 µM 29% | [12]; at 1.2 µM 7% | [12]; at 3.7 µM 14% | [12]; at 11.0 µM 49% | [13]; [17] 31% | [14]; at 1.2 µM -7% | [14]; at 3.7 µM 6% | [14]; at 11.0 µM 45% | [15]; [17] 21% | [15]; at 50.0 µM 49.6% | [16]; at 1.2 µM 2% | [16]; at 3.7 µM 4% | [16]; [17] 23% | [16]; at 11.0 µM 36% | [1]; at 1.2 µM -6% | [1]; at 3.7 µM -4% | [1]; at 11.0 µM 15% | [1]; at 33.0 µM 57% | [2]; at 1.2 µM 9% | [2]; at 3.7 µM 20% | [2]; at 11.0 µM 56% | [3]; at 1.2 µM 4% | [3]; at 3.7 µM 12% | [5]; at 1.2 µM 7% | [5]; at 3.7 µM 27%
active: [6]; at 11.0 µM 71% | [6]; at 33.0 µM 95% | [6]; at 100.0 µM 99% | [7]; at 100.0 µM 97% | [8]; at 33.0 µM 86% | [8]; at 100.0 µM 97% | [9]; at 33.0 µM 84% | [9]; at 100.0 µM 99% | [10]; at 11.0 µM 82% | [10]; at 33.0 µM 97% | [10]; [18] 99% | [10]; at 50.0 µM 97.1% | [10]; at 100.0 µM 99% | [11]; at 33.0 µM 83% | [11]; [18] 96% | [11]; at 50.0 µM 91.2% | [11]; at 100.0 µM 97% | [12]; at 33.0 µM 97% | [12]; at 100.0 µM 99% | [13]; [18] 96% | [13]; at 50.0 µM 93.2% | [14]; at 33.0 µM 85% | [14]; at 100.0 µM 97% | [15]; [18] 90% | [16]; at 33.0 µM 87% | [16]; [18] 97% | [16]; at 50.0 µM 93.2% | [16]; at 100.0 µM 98% | [1]; at 100.0 µM 98% | [2]; at 33.0 µM 95% | [2]; at 100.0 µM 99% | [3]; at 11.0 µM 72% | [3]; at 33.0 µM 96% | [3]; at 100.0 µM 99% | [5]; at 11.0 µM 74% | [5]; at 33.0 µM 97% | [5]; at 100.0 µM 99%

S=c1[nH]nc(Nc2ccc(Cl)cc2)s1
active: [6]; at 33.0 µM 70% | [6]; at 100.0 µM 96% | [7]; at 100.0 µM 89% | [10]; at 50.0 µM 92.8% | [11]; [18] 93% | [11]; at 50.0 µM 91.8% | [11]; at 100.0 µM 91% | [12]; at 100.0 µM 96% | [13]; [18] 86% | [13]; at 50.0 µM 89% | [14]; at 100.0 µM 73% | [15]; [18] 83% | [15]; at 50.0 µM 90.5% | [16]; at 50.0 µM 88.8% | [1]; at 33.0 µM 82% | [1]; at 100.0 µM 98% | [3]; at 100.0 µM 91% | [5]; at 100.0 µM 94%
inactive: [6]; at 1.2 µM -6% | [6]; at 3.7 µM -9% | [6]; at 11.0 µM 1% | [7]; at 1.2 µM 1% | [7]; at 3.7 µM 4% | [7]; at 11.0 µM 6% | [7]; at 33.0 µM 36% | [8]; at 1.2 µM -2% | [8]; at 3.7 µM -10% | [8]; at 11.0 µM 13% | [8]; at 33.0 µM 27% | [8]; at 100.0 µM 23% | [9]; at 1.2 µM -1% | [9]; at 3.7 µM -7% | [9]; at 11.0 µM -2% | [9]; at 33.0 µM -8% | [9]; at 100.0 µM 19% | [10]; at 1.2 µM -7% | [10]; at 3.7 µM -13% | [10]; [17] -150% | [10]; at 11.0 µM -10% | [10]; at 33.0 µM -17% | [10]; [18] 32% | [10]; at 100.0 µM 42% | [11]; at 1.2 µM -1% | [11]; at 3.7 µM -1% | [11]; [17] -49% | [11]; at 11.0 µM -6% | [11]; at 33.0 µM 3% | [12]; at 1.2 µM -3% | [12]; at 3.7 µM 1% | [12]; at 11.0 µM 0% | [12]; at 33.0 µM 46% | [13]; [17] -61% | [14]; at 1.2 µM -7% | [14]; at 3.7 µM -7% | [14]; at 11.0 µM -13% | [14]; at 33.0 µM -11% | [15]; [17] -55% | [16]; at 1.2 µM -3% | [16]; at 3.7 µM -1% | [16]; [17] -67% | [16]; at 11.0 µM -7% | [16]; at 33.0 µM -10% | [16]; [18] 38% | [16]; at 100.0 µM 9% | [1]; at 1.2 µM 1% | [1]; at 3.7 µM 9% | [1]; at 11.0 µM 8% | [2]; at 1.2 µM -7% | [2]; at 3.7 µM -2% | [2]; at 11.0 µM -4% | [2]; at 33.0 µM 8% | [2]; at 100.0 µM 61% | [3]; at 1.2 µM -14% | [3]; at 3.7 µM -7% | [3]; at 11.0 µM 2% | [3]; at 33.0 µM 37% | [5]; at 1.2 µM -3% | [5]; at 3.7 µM 2% | [5]; at 11.0 µM -4% | [5]; at 33.0 µM 38%

From PubChem BioAssay (NCI)
